For 1 sequence, binding signal results are on record in publication PMC7862700, “An all-to-all approach to the identification of sequence-specific readers for epigenetic DNA modifications on cytosine”.

Holding throughout (assay): DAPPL (digital affinity profiling via proximity ligation, sequencing); 10 mM Tris-HCl pH 7.5, 50 mM NaCl, 1 mM DTT, 4% glycerol, room temperature, 30 min; GST-TFs on glutathione beads, 16-mer random dsDNA library, 0.1% formaldehyde crosslink after washing; high values mean tight binding
For one test, the target named is T1, FLI1 (Homo sapiens, UniProt Q01543 1-452).
T1 sequence: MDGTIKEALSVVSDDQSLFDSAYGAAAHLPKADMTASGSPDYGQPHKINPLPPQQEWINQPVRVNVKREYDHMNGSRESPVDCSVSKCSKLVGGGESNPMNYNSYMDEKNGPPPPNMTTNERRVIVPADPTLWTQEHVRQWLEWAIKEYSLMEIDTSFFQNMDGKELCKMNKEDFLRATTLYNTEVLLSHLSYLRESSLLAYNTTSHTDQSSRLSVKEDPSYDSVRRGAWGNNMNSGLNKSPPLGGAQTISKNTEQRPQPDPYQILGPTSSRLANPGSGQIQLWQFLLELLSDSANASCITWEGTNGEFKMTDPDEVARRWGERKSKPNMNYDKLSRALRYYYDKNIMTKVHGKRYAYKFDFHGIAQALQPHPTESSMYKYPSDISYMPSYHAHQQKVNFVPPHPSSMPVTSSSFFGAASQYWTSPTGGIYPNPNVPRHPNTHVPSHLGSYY
As to conditions: protein: recombinant; tags: N-terminal GST; dsDNA, one strand shown. In a few lines: (§1)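 Beads coated with glutathione captured GST-fused human transcription factors that had been expressed in yeast, and the factors were then given DNA barcodes and pooled with a tag-only sample. The pools were incubated with 200 nmole of a random double-stranded 16-mer DNA library in Tris/NaCl/DTT/glycerol buffer for 30 min at room temperature, washed, crosslinked with 0.1% formaldehyde and proximity-ligated with BsaI/T4 ligase at 37 °C for 1 h. PCR amplification and Illumina NextSeq500 sequencing came last. Binding signal is each hexamer's read frequency for a factor divided by its frequency for the tag-only sample.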

Another test concerns the target T2, ELK1 (Homo sapiens, UniProt P19419 1-428).
T2 sequence: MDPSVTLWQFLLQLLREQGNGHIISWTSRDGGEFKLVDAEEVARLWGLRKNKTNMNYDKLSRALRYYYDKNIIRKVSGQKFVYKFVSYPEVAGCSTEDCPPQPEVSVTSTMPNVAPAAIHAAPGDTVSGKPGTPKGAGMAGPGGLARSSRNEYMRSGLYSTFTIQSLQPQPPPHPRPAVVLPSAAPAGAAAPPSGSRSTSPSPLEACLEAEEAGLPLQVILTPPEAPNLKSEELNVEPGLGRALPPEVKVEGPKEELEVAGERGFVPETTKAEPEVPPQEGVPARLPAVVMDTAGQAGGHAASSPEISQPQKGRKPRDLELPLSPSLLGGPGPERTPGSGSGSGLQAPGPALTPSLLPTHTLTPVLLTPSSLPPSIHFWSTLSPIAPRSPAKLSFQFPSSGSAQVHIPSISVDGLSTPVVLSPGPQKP
To be noted: protein: recombinant; tags: N-terminal GST; dsDNA, one strand shown. In a few lines:
as §1

The target of the next test is T3, GABPA (Homo sapiens, UniProt Q06546 1-454).
T3 sequence: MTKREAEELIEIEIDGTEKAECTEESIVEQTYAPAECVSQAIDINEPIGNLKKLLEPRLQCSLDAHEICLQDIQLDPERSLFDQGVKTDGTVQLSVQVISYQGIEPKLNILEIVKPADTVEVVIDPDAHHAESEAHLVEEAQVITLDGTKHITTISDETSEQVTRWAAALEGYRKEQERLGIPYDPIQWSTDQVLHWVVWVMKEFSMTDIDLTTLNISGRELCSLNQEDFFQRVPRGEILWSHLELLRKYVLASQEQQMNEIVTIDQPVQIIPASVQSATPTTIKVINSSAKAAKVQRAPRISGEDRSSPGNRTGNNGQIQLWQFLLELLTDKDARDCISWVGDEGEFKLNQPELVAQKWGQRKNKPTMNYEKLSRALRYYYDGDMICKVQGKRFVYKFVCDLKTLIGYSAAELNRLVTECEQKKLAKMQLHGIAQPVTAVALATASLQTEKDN
To be noted: protein: recombinant; tags: N-terminal GST; dsDNA, one strand shown. Summed up:
as §1

In a further test the target is T4, ERG (Homo sapiens, UniProt P11308 1-479).
T4 sequence: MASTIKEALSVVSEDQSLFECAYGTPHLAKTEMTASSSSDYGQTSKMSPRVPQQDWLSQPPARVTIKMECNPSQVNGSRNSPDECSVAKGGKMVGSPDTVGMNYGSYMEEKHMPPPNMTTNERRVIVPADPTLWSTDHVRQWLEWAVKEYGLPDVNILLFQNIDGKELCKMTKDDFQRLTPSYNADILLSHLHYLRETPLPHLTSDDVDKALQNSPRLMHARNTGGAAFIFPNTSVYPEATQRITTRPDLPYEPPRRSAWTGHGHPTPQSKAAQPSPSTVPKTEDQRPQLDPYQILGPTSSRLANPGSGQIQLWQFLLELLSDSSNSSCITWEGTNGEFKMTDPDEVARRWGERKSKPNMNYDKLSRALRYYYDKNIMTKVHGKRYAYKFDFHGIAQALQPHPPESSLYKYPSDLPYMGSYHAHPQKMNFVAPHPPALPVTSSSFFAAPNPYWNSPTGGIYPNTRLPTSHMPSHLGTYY
As to conditions: protein: recombinant; tags: N-terminal GST; dsDNA, one strand shown. In a few lines:
as §1

In another test the target is ELF1 (Homo sapiens, UniProt P32519 1-619). To be noted: protein: recombinant; tags: N-terminal GST; dsDNA, one strand shown. Summed up: as §1
Chain of ELF1 (P32519 whole entry): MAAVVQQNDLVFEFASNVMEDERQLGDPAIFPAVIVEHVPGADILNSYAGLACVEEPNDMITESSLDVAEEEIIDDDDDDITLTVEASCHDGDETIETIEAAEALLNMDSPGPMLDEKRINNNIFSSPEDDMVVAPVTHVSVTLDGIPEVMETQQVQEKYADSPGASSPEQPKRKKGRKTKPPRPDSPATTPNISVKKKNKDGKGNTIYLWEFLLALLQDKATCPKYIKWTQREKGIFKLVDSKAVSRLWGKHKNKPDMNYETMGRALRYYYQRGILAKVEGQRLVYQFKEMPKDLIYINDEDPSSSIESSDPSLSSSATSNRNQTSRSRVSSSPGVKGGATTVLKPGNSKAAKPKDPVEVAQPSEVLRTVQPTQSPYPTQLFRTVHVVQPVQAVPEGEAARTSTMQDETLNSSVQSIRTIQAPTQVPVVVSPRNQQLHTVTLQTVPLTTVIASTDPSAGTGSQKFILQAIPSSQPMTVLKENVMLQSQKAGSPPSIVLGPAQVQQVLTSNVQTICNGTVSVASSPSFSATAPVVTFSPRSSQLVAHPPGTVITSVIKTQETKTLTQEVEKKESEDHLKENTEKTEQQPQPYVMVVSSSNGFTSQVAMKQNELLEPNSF
In a further test the target is T5, EHF (Homo sapiens, UniProt Q9NZC4 1-300).
T5 sequence: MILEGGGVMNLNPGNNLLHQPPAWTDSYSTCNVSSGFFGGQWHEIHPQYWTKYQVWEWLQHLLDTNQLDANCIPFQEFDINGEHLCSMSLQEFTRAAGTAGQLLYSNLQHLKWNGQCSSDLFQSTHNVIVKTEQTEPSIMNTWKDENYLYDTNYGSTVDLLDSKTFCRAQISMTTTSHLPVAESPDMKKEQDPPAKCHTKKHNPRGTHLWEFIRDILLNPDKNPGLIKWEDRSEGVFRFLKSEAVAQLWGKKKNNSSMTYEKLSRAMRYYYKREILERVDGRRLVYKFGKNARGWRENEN
To be noted: protein: recombinant; tags: N-terminal GST; dsDNA, one strand shown. Summed up: as §1

For a further test, the target named is SPI1 (Homo sapiens, UniProt P17947 1-270). To be noted: protein: recombinant; tags: N-terminal GST; dsDNA, one strand shown. In a few lines: as §1
In a further test the target is SPIB (Homo sapiens, UniProt Q01892 1-262). To be noted: protein: recombinant; tags: N-terminal GST; dsDNA, one strand shown. Summed up:
as §1

The target of another test is T6, FEV (Homo sapiens, UniProt Q99581 1-238).
T6 sequence: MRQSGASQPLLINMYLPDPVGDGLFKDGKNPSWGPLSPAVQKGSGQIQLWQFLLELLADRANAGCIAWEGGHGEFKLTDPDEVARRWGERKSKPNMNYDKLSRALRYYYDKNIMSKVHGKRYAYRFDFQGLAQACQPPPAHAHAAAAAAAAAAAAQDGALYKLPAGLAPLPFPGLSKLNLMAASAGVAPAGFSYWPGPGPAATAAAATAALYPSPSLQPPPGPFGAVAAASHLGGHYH
As to conditions: protein: recombinant; tags: N-terminal GST; dsDNA, one strand shown. In a few lines:
as §1

A further test has as its target ETV5 (Homo sapiens, UniProt P41161 1-510). To be noted: protein: recombinant; tags: N-terminal GST; dsDNA, one strand shown. Summed up:
as §1

Another test addresses HSF1 (Homo sapiens, UniProt Q00613 1-529). To be noted: protein: recombinant; tags: N-terminal GST; chain copies: 3; dsDNA, one strand shown. Summed up: as §1
The target in the next test is T7, SPIC (Homo sapiens, UniProt Q8N5J4 1-248).
T7 sequence: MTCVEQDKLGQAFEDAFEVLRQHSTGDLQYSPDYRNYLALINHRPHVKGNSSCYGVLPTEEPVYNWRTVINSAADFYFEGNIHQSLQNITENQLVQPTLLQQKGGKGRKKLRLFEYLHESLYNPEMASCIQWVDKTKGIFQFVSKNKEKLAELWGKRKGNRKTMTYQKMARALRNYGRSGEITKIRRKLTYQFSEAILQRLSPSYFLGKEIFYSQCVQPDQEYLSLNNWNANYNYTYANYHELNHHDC
To be noted: protein: recombinant; tags: N-terminal GST; dsDNA, one strand shown. Summed up:
as §1

The next test deals with ELF4 (Homo sapiens, UniProt Q99607 1-663). To be noted: protein: recombinant; tags: N-terminal GST; dsDNA, one strand shown. In a few lines: as §1
Chain of ELF4 (Q99607 whole entry): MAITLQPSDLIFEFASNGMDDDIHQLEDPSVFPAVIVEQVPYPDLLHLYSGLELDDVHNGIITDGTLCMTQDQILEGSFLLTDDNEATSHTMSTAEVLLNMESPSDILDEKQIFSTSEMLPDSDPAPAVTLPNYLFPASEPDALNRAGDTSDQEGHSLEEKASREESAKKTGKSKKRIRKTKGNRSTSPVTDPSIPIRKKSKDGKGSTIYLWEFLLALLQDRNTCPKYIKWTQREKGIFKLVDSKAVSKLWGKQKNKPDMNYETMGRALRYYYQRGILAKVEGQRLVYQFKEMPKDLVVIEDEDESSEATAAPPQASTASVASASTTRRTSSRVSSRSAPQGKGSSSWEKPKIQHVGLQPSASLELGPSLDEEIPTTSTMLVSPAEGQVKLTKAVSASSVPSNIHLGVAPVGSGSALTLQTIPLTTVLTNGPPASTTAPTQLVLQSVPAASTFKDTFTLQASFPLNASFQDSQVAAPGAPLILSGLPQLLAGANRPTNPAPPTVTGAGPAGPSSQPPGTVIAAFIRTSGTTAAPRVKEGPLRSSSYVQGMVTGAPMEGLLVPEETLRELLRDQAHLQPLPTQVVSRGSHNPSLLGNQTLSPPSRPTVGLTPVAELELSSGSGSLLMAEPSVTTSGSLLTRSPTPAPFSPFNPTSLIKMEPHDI
Another test has as its target T8, ETV2 (Homo sapiens, UniProt O00321 1-342).
T8 sequence: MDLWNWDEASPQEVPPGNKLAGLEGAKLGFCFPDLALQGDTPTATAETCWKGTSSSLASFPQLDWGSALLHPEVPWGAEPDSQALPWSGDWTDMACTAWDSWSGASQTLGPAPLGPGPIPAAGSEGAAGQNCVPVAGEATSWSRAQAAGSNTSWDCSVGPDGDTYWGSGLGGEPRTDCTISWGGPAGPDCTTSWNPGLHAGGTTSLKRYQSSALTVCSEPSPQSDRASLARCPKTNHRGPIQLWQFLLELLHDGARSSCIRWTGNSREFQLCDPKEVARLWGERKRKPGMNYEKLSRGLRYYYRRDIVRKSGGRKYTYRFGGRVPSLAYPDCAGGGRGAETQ
To be noted: protein: recombinant; tags: N-terminal GST; dsDNA, one strand shown. In a few lines:
as §1

The target of another test is CRX (Homo sapiens, UniProt O43186 1-299). As to conditions: protein: recombinant; tags: N-terminal GST; dsDNA, one strand shown. In a few lines:
as §1

The next test addresses ETV1 (Homo sapiens, UniProt P50549 1-477). To be noted: protein: recombinant; tags: N-terminal GST; dsDNA, one strand shown. In a few lines: as §1

Chain of SPIB (Q01892 whole entry): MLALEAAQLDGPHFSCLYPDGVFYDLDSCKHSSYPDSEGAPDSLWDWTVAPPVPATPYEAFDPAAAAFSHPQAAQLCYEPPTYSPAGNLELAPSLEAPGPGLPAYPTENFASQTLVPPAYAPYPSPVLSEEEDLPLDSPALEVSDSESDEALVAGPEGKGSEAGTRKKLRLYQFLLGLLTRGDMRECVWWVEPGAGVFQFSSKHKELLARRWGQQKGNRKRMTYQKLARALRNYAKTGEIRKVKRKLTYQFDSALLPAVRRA
Chain of ETV1 (P50549 whole entry): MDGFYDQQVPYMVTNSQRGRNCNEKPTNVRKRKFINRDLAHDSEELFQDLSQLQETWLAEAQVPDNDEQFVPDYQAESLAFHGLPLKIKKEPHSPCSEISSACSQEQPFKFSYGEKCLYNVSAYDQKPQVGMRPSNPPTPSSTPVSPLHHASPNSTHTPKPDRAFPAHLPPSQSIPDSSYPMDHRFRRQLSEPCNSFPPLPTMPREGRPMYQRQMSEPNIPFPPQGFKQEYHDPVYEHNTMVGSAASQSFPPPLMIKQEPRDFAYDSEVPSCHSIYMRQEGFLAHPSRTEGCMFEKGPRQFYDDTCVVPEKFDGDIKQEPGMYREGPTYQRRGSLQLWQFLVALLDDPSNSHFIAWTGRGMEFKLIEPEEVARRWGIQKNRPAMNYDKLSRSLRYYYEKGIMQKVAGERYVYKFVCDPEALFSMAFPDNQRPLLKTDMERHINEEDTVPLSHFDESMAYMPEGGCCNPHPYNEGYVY
Chain of HSF1 (Q00613 whole entry): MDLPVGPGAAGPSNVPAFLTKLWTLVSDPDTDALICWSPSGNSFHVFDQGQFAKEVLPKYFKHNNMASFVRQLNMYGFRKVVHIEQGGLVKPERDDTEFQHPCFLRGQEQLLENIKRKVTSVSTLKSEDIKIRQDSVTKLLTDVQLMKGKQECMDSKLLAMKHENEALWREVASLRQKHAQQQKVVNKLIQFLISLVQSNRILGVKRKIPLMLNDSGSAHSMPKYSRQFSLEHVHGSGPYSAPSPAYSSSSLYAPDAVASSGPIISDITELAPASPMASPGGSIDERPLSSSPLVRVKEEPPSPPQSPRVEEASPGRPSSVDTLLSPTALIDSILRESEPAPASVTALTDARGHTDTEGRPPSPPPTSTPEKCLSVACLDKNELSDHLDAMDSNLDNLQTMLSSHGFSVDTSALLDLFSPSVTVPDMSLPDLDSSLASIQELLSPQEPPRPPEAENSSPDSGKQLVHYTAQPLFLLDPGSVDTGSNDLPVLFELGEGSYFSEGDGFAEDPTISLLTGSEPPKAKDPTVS
Chain of ETV5 (P41161 whole entry): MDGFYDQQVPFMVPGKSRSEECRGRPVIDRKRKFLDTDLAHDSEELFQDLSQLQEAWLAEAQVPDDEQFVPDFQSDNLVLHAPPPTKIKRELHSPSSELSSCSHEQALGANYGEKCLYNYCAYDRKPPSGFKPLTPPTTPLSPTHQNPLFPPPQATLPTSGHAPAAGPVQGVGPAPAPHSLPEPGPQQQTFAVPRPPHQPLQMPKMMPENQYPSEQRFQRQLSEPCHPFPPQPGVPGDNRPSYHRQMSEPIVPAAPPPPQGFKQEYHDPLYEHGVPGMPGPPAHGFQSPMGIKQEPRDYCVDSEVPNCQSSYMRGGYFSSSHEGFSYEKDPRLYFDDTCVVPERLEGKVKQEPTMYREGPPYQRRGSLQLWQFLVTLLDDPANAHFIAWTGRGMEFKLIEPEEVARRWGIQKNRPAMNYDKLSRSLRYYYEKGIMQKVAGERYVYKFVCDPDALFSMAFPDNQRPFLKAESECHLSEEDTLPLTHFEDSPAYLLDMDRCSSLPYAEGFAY
Chain of CRX (O43186 whole entry): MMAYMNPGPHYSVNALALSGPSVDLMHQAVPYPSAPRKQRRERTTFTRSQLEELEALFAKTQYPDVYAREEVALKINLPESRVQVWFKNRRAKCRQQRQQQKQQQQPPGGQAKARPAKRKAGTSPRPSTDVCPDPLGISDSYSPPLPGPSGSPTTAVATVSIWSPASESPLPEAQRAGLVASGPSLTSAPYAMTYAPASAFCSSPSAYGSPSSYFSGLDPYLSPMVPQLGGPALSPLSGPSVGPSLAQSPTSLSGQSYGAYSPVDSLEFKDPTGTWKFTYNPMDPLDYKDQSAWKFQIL

Regarding ATCGTC, the binding signal with FLI1 is 1.11 fold enrichment (6-mer frequency, TF over GST control); with ELK1, 1.17 fold enrichment (6-mer frequency, TF over GST control); in the test with GABPA, 1.06 fold enrichment (6-mer frequency, TF over GST control); with ERG it was 1.03 fold enrichment (6-mer frequency, TF over GST control); with ELF1 it was 1.05 fold enrichment (6-mer frequency, TF over GST control); with EHF, 1.1 fold enrichment (6-mer frequency, TF over GST control). The binding signal with SPI1 was 1.04 fold enrichment (6-mer frequency, TF over GST control); in the test with SPIB, 1.15 fold enrichment (6-mer frequency, TF over GST control); with FEV it was 1.02 fold enrichment (6-mer frequency, TF over GST control); in the test with ETV5, 1.06 fold enrichment (6-mer frequency, TF over GST control); in the test with HSF1 it was 1.06 fold enrichment (6-mer frequency, TF over GST control); with SPIC, 1.06 fold enrichment (6-mer frequency, TF over GST control). The binding signal was 1.07 fold enrichment (6-mer frequency, TF over GST control) in the test with ELF4; 1.02 fold enrichment (6-mer frequency, TF over GST control) with ETV2; 1.09 fold enrichment (6-mer frequency, TF over GST control) in the test with CRX; 1.14 fold enrichment (6-mer frequency, TF over GST control) with ETV1.
